# Hits are enriched below; roughly 1.5% of the tested compounds scored in any of these assays.
# DUSP3 inh = blocks human VHR1 dual specificity phosphatase; P51452; recombinant VHR phosphatase, pNPP absorbance; inhibition, % at 13.3 µM; 0.52% of 290,000 active; AID 1654; in the data active means inhibition above about 50%
# Target sequence (P51452 whole entry, looked up): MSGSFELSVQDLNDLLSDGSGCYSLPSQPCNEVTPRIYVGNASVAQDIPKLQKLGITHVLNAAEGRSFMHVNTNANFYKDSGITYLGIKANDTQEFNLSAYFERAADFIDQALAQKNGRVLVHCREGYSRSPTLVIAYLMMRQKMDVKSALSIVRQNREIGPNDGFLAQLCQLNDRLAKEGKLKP
# SSB-PriA inh = blocks PriA binding to SSB C-terminal tail | AlphaScreen SSBct-PriA binding, biotinylated peptide | inhibition, % at 33 µM | 0.6% of 430,000 active | AID 1272365; in the data active means inhibition mostly above about 37%, no sharp cut-off; inactive means mostly below about 20%
# CCHFV vOTU inh = blocks the CCHF virus ovarian tumor domain protease | CCHFV vOTU protease, Pep-AMC fluorescence | inhibition, % at 11.5 µM | 0.55% of 370,000 active; in the data active means inhibition above about 30%
# RN4220 kill = kills Staphylococcus aureus RN4220; S. aureus RN4220 growth, OD600, 16 h; inhibition, % (test concentration not listed); AID 1259311; 0.33% of 330,000 active; in the data active means inhibition above about 85%
# ugtP null kill = compounds lethal to S. aureus RN4220 ugtP deletion mutant; OD600 growth, 16 h; growth inhibition, % (no concentration beside the values); 0.54% of 330,000 active; in the data active means growth inhibition above about 68%
# A number is an active result; 0 = inactive; - = no result shown; + = active, no number; ! = not active in a repeat.
SMILES,DUSP3 inh,SSB-PriA inh,CCHFV vOTU inh,RN4220 kill,ugtP null kill
CCOC(=O)N1N=C(c2ccc(OC)cc2)CC1(O)C(F)(F)F (stereo not given),0,0,0,0,0
O=C1N=c2ccccc2=C1c1c(O)[nH]c2c(C(F)(F)F)cccc12,0,0,0,96.1,98.0
COc1ccc(NC(=O)N(C)C[C@H]2OCCCC[C@@H](C)Oc3ccc(N(C)C)cc3C(=O)N([C@H](C)CO)C[C@@H]2C)cc1,-,-,0,-,-
O=[N+]([O-])c1ccc(Sc2cccc3cccnc23)cc1,0,0,0,0,0
CC(=O)n1cc(N(C(=O)CCl)c2ccc(Cl)cc2)c2ccccc21,0,0,-,0,95
CCCC(=O)N1CCN(C(=O)C(NC(=O)c2ccc(OC)cc2)S(=O)(=O)c2ccc(F)cc2)CC1 (stereo not given),-,0,-,-,-
O=C(NCc1cccs1)N1CCC(Oc2cnccn2)CC1,-,0,-,-,-
Cc1ccc(-n2cc(C(=O)N(C)Cc3ccccc3)nn2)cc1C,-,0,-,-,-
CO[C@@H](CNS(=O)(=O)c1cnc(NC(C)=O)s1)c1ccc(Cl)s1,-,0,-,-,-
CCn1nc(NC(C)=O)c2cc3cccc(C)c3nc21,0,0,0,0,0
CCN(CC)S(=O)(=O)c1ccc(C(O)=C2C(=O)C(=O)N(CCOC)C2c2ccccc2)cc1 (stereo not given),-,0,-,-,-
Cc1ccc(S(=O)(=O)N2C(c3ccc(Cl)c(Cl)c3)CC=C(C(=O)O)C2c2ccccc2)cc1 (stereo not given),-,-,-,0,90.3
CCn1c(=NC(=O)c2ccccc2[N+](=O)[O-])sc2cc(F)cc(F)c21,-,0,-,-,-
Cc1nc2ccccn2c1C(=O)N(CCc1cccs1)C1CC1,-,0,-,-,-
Cc1cccc(NC(=O)NCC(c2ccsc2)N2CCN(C)CC2)c1 (stereo not given),-,0,-,-,-
O=C(Cc1ccccc1)NCC(=O)N/N=C/c1ccc([N+](=O)[O-])s1,0,-,31,-,-
O=C(CCC(=O)N1CCS[C@H](c2ccccc2Cl)CC1)c1ccccc1,-,0,-,-,-
CCOC(=O)c1cnc(-c2ccccc2)nc1Oc1ccccc1,0,0,0,0,86
CCc1cccc(CC)c1-n1c(CNC(=O)c2ccc(C)c(C)c2)n[nH]c1=S,-,0,-,-,-
O=C(Nc1nnc(-c2ccc(Cl)s2)o1)C1CC(=O)N(c2ccccc2)C1 (stereo not given),-,0,-,-,-
Cc1ccc(C)c(Nc2c([N+](=O)[O-])ccc3nonc23)c1,0,50,0,0,0
Cn1c(SCc2ccccc2Cl)nc2ccccc21,0,0,0,0,0
CC[C@@H](C)[C@@H]1CN([C@@H](CN2CCC[C@H]2CN2C(N)=NC[C@H]2CC(C)C)C(C)C)C(=N)N1CCc1ccc(Cl)c(Cl)c1,-,0,0,99.9,100.4
CC[C@@H](C)[C@@H]1CN([C@@H](CN2CCC[C@H]2CN2C(N)=NC[C@H]2CC(C)C)C(C)C)C(=N)N1CCCC1CCCC1,-,0,0,100.3,100.5
O=C(N/N=C/c1cccc2cccnc12)c1ccccc1,-,+,-,-,-
SMILES,DUSP3 inh,SSB-PriA inh,CCHFV vOTU inh,RN4220 kill,ugtP null kill
CC1=NN(c2ccc(C(F)(F)F)cn2)C(=O)C1,0,45,0,0,0
O=C(NCCCn1ccnc1)Nc1ccc(Cl)c(Cl)c1,0,76,0,0,0
COc1ccc(NC(=O)c2c(OC)cccc2OC)c(OC)c1,0,67,0,0,0
Cc1ccccc1Cn1nc(-c2cccs2)c2sc(N3CCCCC3)nc2c1=O,-,0,-,-,-
CCOC(=O)C1=C(CC)Nc2ccccc2N=C1NC(=O)c1cc(C)on1,-,0,0,0,0
COc1cc(/C=N\N=C2\NC(=O)C(CC(=O)O)S2)ccc1O (stereo not given),-,0,-,-,-
CCOc1cc(-c2cccc(Cl)c2)nc2ccc(C(=O)NCCc3cccc(OC)c3)cc12,-,0,-,-,-
O=C(/C=C/c1ccccc1)c1cc(Br)ccc(=O)c1O,0,0,0,99,99
CCOC(=O)C1=C(CC)Nc2ccccc2N=C1NC(=O)Nc1ccc(Cl)c(Cl)c1,0,0,0,100.6,100.3
COc1ccc(/C=C/c2nn3c(-c4ccccc4Cl)nnc3s2)cc1OC,-,0,-,-,-
Cc1ccc(C(=O)C2CCN(CC(=O)NCc3ccc(F)cc3)CC2)cc1,53,0,0,-,-
S=c1[nH]c2ccc3ccccc3c2[nH]1,53,0,0,0,0
O=C(O)C1CCC(CNCc2ccccc2Cl)CC1 (stereo not given),51.9,0,0,-,-
CS(=O)(=O)c1ccc(CC(=O)Nc2nnc(-c3ccccc3Cl)o2)cc1,-,0,-,-,-
COc1ccc(OC)c2c1sc(=NC(=O)c1cc(Cl)ccc1[N+](=O)[O-])n2C,-,0,-,-,-
COC(=O)c1ccc(NC(=O)CSc2ccc(-c3ccccn3)nn2)cc1,0,37.0!,0,0,0
CC/C(=N\NC(=O)Cc1ccc(Br)cc1)c1cccs1,50,-,0,-,-
CCC[C@@H](CN1CCC[C@H]1CN1C(N)=NC[C@@H]1Cc1ccccc1)N1C[C@@H]([C@H](C)CC)N(CCc2ccc(Cl)c(Cl)c2)C1=N,-,0,-,-,-
COC(=O)/C(C#N)=C/N(C)C,0,0,0,0,0
CCOc1ccc(CC(=O)NCC2CCN(C3CCCC3)CC2)cc1,-,0,-,-,-
CCN1C(=O)C(C)(C)COc2ccc(NC(=O)COc3ccccc3F)cc21,-,0,-,-,-
CC(C)Sc1cc(N2CCCC2)nc(-c2ccccc2)n1,0,0,0,0,0
O=C(C1CCCN1S(=O)(=O)c1cccc2cccnc12)N1CCc2ccccc21 (stereo not given),0,0,0,0,0
O=Cc1cc2ccccc2nc1SCc1ccc(Cl)cc1,0,0,0,0,0
C#CCSc1nnnn1-c1ccc(Br)c(C)c1,0,82.6,0,-,-
SMILES,DUSP3 inh,SSB-PriA inh,CCHFV vOTU inh,RN4220 kill,ugtP null kill
O=C(Cc1ccc(F)cc1)Nc1ccc(Cl)cn1,60,0,0,0,0
C=CCn1c(O)c(N=Nc2c(C)n(C)n(-c3ccccc3)c2=O)c(=O)[nH]c1=S,0,0,0,0,0
CC(=O)N1CCc2cc(S(=O)(=O)CCC(=O)Nc3ccc4c(c3)OCCO4)ccc21,0,0,0,0,0
CCOC(=O)CCC(=O)Nc1c(C)nc2scc(C)n2c1=O,-,0,-,-,-
Cc1ccc(C(=O)N/N=C/c2ccc([N+](=O)[O-])s2)cc1,0,-,0,-,-
O=C(NCc1ccccc1Cl)c1cc2n(n1)CCCO2,-,0,-,-,-
O=C(O)CN1C(=O)/C(=C\c2cc(Br)ccc2OCc2ccccc2Cl)SC1=S,0,0,0,0,0
O=C(NCC1(Sc2ccccc2)CCOCC1)c1ccccc1F,-,0,-,-,-
O=C(c1ccc(Br)cc1)C(CN1CCOCC1)c1ccccc1 (stereo not given),0,0,0,93,100
Cc1cc(C(C)(C)CC(C)(C)C)ccc1OCCOCC[N+](C)(C)Cc1ccccc1,-,0,0,101,100
CCn1nc(C)c(CNC(=O)Cn2cnc3c([nH]c4ccc(C)cc43)c2=O)c1C,-,0,-,-,-
CCCCOc1ccc(C(=O)NNC(=S)NC(=O)CC)cc1,0,0,-,94,98
O=C(O)c1ccc2cc[nH]c2c1,54,0,0,0,0
COc1cccc(NC(=O)NCCCn2ccnc2-c2ccccc2)c1OC,-,0,-,-,-
Cc1ccc(S(=O)(=O)NCC#CCN2CCCC2)c(C)c1,-,0,-,-,-
Cc1ccc(S(=O)(=O)NN2C(=O)/C(=C/c3ccc(F)cc3)SC2=S)cc1,0,0,0,85,89

# Screening data (PubChem)
